Molecules are shown by their SMILES. Hit rate of the full screen: of about 190,000 compounds, about 3,100 (1.6%) were called active. For the sample, actives were picked, then their nearest neighbours and some compounds at random. A number with no mark means an inactive call. No stated cut-off is given here; in the data, active means fold change above about 3.3; inconclusive means no clear call, values can overlap the other calls; inactive means below that.

A short description of the experiment: activators of NF-kB expression in neurons, primary screen, cell-based, HTS (AID 1239). The conditions noted are these: human neuronal cells, NF-kB reporter expression; at 12.5 µM; stronger effect = higher value.
`COc1ccc(OC)c(NC(=O)CN2CCN(C(=O)c3ccco3)CC2)c1`: the fold change is 1.07.
As for `Cc1nc(-c2ccccc2)sc1C(=O)/C=C/N(C)C`, the fold change was 1.77.
Turning to `CCCCOc1ccc(-c2nnc(-c3ccco3)o2)cc1`, the fold change is 3.49 (active).
Consider `Fc1ccc2nc(Nc3nc4c(s3)CCCC4)sc2c1`, for which the fold change is 3.04.
Take `CC(=O)Nc1ccc(-c2csc(NC(=O)Nc3ccccc3)n2)cc1`: the fold change is 1.32.
Then `O=C(Nc1ccn(Cc2ccc(F)cc2)n1)c1ccncc1`, with 1.08; and `CC(C)Cn1c(N)c(C(=O)COC(=O)CN2C(=O)C3CC=CCC3C2=O)c(=O)n(C)c1=O` (stereo unspecified), with 0.78; and `Cc1nnc(SC(C(=O)Nc2cc(Cl)cc(Cl)c2)c2ccccc2)[nH]c1=O` (stereo unspecified), with 1.02.
Consider `CCOc1ccc2nc(NCCNS(=O)(=O)c3ccccc3)c(C#N)cc2c1`, for which the fold change is 1.4.
For the compound `COc1cccc(C(=O)Nc2cc3c(cc2Br)OCCCO3)c1`, the fold change is 3.38 (active).
Then `COCCSc1nnc(NC(=O)c2cc(OC)c(OC)cc2[N+](=O)[O-])s1`, with 1.11.
Consider `O=C(O)C1C2CC2CN1C(=O)c1ccc(Cl)cc1Cl` (stereo unspecified), for which the fold change was 0.99.
For `O=C(CSc1nc2ccc(Nc3nc(N4CCOCC4)nc(N4CCOCC4)n3)cc2s1)NCc1ccco1`, the fold change is 1.02.
The same measure for `O=C(Nc1ccc(NC(=O)c2cccs2)cn1)c1ccco1`: 4.48 (active).
In the case of `CC(C)(C)C1CCC(C(=O)Nc2cccnc2)CC1` (stereo unspecified), the fold change was 0.97.
Take `O=C(Oc1cccc(NC2=NS(=O)(=O)c3ccccc32)c1)c1ccncc1`: the fold change is 1.14.
Consider `CCn1c(N)c(Br)c(=O)[nH]c1=O`, for which the fold change is 0.94.
The same measure for `CN1CCN(c2ccc(NC(=O)c3ccc4c(c3)OCCO4)cc2Cl)CC1`: 3.36 (active).
The same measure for `O=C(Nc1ccc(Cl)cn1)c1ccc2c(c1)OCCO2`: 5.18 (active); for `O=C(Nc1ccc(Br)cn1)c1ccc([N+](=O)[O-])o1`: 4.41 (active); for `COc1ccc(-n2ncc3c(N4CCCc5ccccc54)ncnc32)cc1`: 1.
For the compound `COc1ccc(S(=O)(=O)N2CCOCC2)cc1NC(=O)CSc1ncnc2ccccc12`, the fold change was 1.56.
The same measure for `CCOC(=O)c1ccc(NC2Nc3cc(C)nn3S2)cc1` (stereo unspecified): 1.14.
The same measure for `c1ccc(C2=Nc3cccc4cccc(c34)N2)cc1`: 1.21; for `COc1ccc(C(=O)NCC(=O)N/N=C/c2ccc([N+](=O)[O-])s2)cc1OC`: 0.62; for `O=C(O)CCn1c(SCc2cc(=O)n3ccccc3n2)nc2ccsc2c1=O`: 1.78.
Then `CC(C)C(=O)Nc1cccc(NC(=O)c2ccc([N+](=O)[O-])cc2Cl)c1`, with 1.13; and `O=C(N/N=C/c1ccc(OCC2COCCO2)cc1)c1ccc(Br)cc1` (stereo unspecified), with 0.81; and `Cc1csc(NC(=O)NC2(C(F)(F)F)Oc3ccccc3O2)n1`, with 5.29 (active).
On to `CCCN(CCC)c1ccc(C(O)c2nnc(-c3ccccc3)o2)cc1` (stereo unspecified), for which the fold change is 1.05.
Turning to `O=c1cc(CSc2ccc(Cl)cc2)nc(N2CCOCC2)[nH]1`, the fold change is 1.5.
Consider `O=[N+]([O-])c1cccc(/C([O-])=C(/C(=S)Nc2ccccc2F)[n+]2ccccc2)c1`, for which the fold change was 1.02.
The same measure for `Cc1ccccc1Nc1nc(N)nc(CSc2ccccc2)n1`: 5.08 (active); for `Cc1ccc(-c2nc3ccccc3[nH]2)cc1NC(=O)c1sc2ccccc2c1Cl`: 0.76; for `CC(NC(=O)COC(=O)c1ccc(Cl)cc1O)c1ccc(F)cc1` (stereo unspecified): 1.15.
For `COc1ccc(-n2nc3c(c2NC(=O)c2ccc(N4C(=O)CCC4=O)cc2)CSC3)cc1`, the fold change was 1.2.
The same measure for `CCOC(=O)CSc1nnc(-c2ccncc2)o1`: 1.05; for `O=C(CSc1cccc[n+]1[O-])c1ccc(-c2ccccc2)cc1`: 2.45.
Take `Cc1c(CN2CCCC(C(=O)c3cccc(Cl)c3)C2)c(=O)n(-c2ccccc2)n1C` (stereo unspecified): the fold change was 1.12.
Regarding `COc1ccc(Nc2ncc(F)c(N3CCOCC3)n2)cc1`, the fold change is 3.96 (active).
Then `CC(C)Cc1cc(C(=O)NCCc2ccccc2)no1`, with 3.27.
Then `CCCCCC(=O)Nc1ccc(C(=O)N/N=C/c2ccc([N+](=O)[O-])cc2)cc1`, with 1.05.
Then `COc1ccc(N2C(=O)/C(=C\c3ccco3)N=C2SCC(N)=O)cc1Cl`, with 1.3.
As to `C=C(C)CNC(=S)N/N=C/c1ccccc1OCC(=O)O`, the fold change is 1.35.
As for `Oc1ccc(-c2csc(Nc3cccnc3)n2)cc1`, the fold change was 3.24.
With `O=C(NC(=S)Nc1ccc(NC(=O)c2cccs2)cc1)c1ccc([N+](=O)[O-])cc1`, the fold change is 1.11.
The same measure for `CCN1CCN(CC(=O)Nc2sc3c(c2C#N)CCC3)CC1`: 1.03.
The same measure for `COC(=O)c1ccc(COC(=O)c2cnccn2)cc1`: 1.22; for `O=C(N/N=C/c1ccc2c(c1)OCO2)C(=O)N1CCCC1`: 1.4.
For `COCCCNC(=S)NCCNc1nc2cc(C)c(C)cc2cc1C#N`, the fold change was 0.77.
Then `O=C(O)c1ccc(NC(=O)C2CCCCC2)cc1`, with 1.04; and `O=C1/C(=C/c2cccs2)CCC1C1CCCC1` (stereo unspecified), with 5.68 (active); and `Cc1ccc(-c2cn3cc(C)ccc3n2)cc1`, with 0.56.
Then `Cc1cc(NS(=O)(=O)c2ccc(NC(=O)c3cccc(OC(F)F)c3)cc2)nc(C)n1`, with 1.45.
Then `Cc1ccccc1NC(=O)Cn1c(=O)n(CC2CCCO2)c(=O)c2ccccc21` (stereo unspecified), with 0.98.
Regarding `CN(C)c1nccc(NCc2ccccc2)c1C#N`, the fold change is 1.55.
Consider `CCOC(=O)CCCNC(=O)COC(=O)/C=C/c1ccc2c(c1)OCO2`, for which the fold change was 1.06.
The same measure for `CCSc1nnc(NC(=O)c2ccc(C)cc2)s1`: 5.31 (active); for `CC(C)(C)NS(=O)(=O)c1ccc(NC(=O)NC2CCCCC2)cc1`: 0.89.
The same measure for `O=C1CCCC2=C1C(c1cccs1)CC(=O)N2c1ccc(F)cc1` (stereo unspecified): 1.01.
Then `COC(=O)CCNC(=O)c1ccc2[nH]c(C)c(C)c2c1`, with 0.99.
As for `CC(C)C(=O)Nc1ccc2c(c1)oc1ccccc12`, the fold change was 4.71 (active).
`O=C(/C=C/c1ccc(N2CCOCC2)cc1)c1ccccc1`: the fold change was 4.09 (active).
Consider `CC(C)Cc1cc(C(=O)Nc2cc(Br)ccc2O)no1`, for which the fold change was 6.03 (active).
On to `Cc1ccc2c(c1)C(O)(CC(=O)c1cccc(-n3cccc3)c1)C(=O)N2` (stereo unspecified), for which the fold change is 1.11.
Then `COC(=O)c1sc2[nH]c(=S)n(N)c(=O)c2c1C`, with 1.19; and `CCc1ccc(NC2Nc3cc(C)nn3S2)cc1` (stereo unspecified), with 4.6 (active); and `CCOC(=O)C(C)n1nc(-c2ccccc2)c2ccccc2c1=O` (stereo unspecified), with 0.91.
Then `COc1ccc(-c2nn(-c3ccccc3)cc2CN2CCCO2)c(F)c1`, with 1.16.
Turning to `COc1c(Cl)cc(C(=O)Nc2ccc(Cl)cn2)cc1Cl`, the fold change was 1.49.
Then `CCc1cc2c(=O)c(-c3ccc(F)cc3)c(C(F)(F)F)oc2cc1OCC(=O)O`, with 1.1; and `Cc1ccc(-c2nc3ccccc3[nH]2)cc1N`, with 6.83 (active); and `CC(=O)c1sc(NC(=O)c2cccc3ccccc23)nc1C`, with 0.7.
Then `CCOC(=O)C1(Cc2ccccc2C(F)(F)F)CCN(C(=O)c2cc(C)n(C)n2)CC1`, with 1.81; and `Cc1csc(NC(=O)CN2CCCCCC2)n1`, with 1.18.
Then `C/C(=N\NC(=S)NCc1ccccc1)C1CCCCC1`, with 1.07; and `NC(=O)Cc1ccc2sc(-c3ccccc3)nc2c1`, with 6.92 (active); and `CN1c2ccccc2-c2nc3ccccc3n2C1c1ccco1` (stereo unspecified), with 1.03.
As to `Clc1ccc2nc(CSc3ccccc3)cn2c1`, the fold change was 3.83 (active).
As for `CCO/C=C1\C(=O)N(c2ccc(OCC)cc2)C(=O)c2ccccc21`, the fold change is 1.05.
As for `CC(C)CCC(C)NC(=O)c1ccc2nccnc2c1` (stereo unspecified), the fold change is 1.64.
Then `COc1ccc(-c2nc(-c3ccccc3)no2)c(OC)c1`, with 1.5.
The same measure for `COc1cc(S(=O)(=O)N2CCOCC2)ccc1NC(=O)COc1ccc(N(C)S(=O)(=O)c2ccc(C)cc2)cc1`: 0.76; for `Cc1ccc(NC(=S)Nc2ncccc2C)c(C)c1`: 3.74 (active); for `CCOC(=O)c1sc2nc(SC)nc(-c3ccccc3)c2c1N`: 1.18.
Then `Nc1ccc(C(=O)NCc2ccccc2)cc1`, with 1.
Turning to `COc1ccc(N2C(=O)C(Cc3ccccc3)NC2=S)cc1` (stereo unspecified), the fold change is 1.19.
For the compound `COc1ccc(CCNc2nc(-c3cccc(NC(C)=O)c3)cs2)cc1OC`, the fold change is 0.5.
In the case of `CCOC(=O)Cc1csc(NC(=O)COc2ccc3c(C)cc(=O)oc3c2)n1`, the fold change is 0.61.
In the case of `COC(=O)c1nc2ccccc2s1`, the fold change was 0.91.
Then `Cc1nonc1NC(=O)CSc1nc2ccccc2cc1C#N`, with 1.83; and `COc1ccc(/C=N/NC(=O)Nc2ccc3nsnc3c2)c(OC)c1`, with 1.11; and `Cc1ccccc1C(=O)Nc1ccc(N2CCCCCC2)cc1`, with 3.92 (active).
On to `O=c1[nH]n2c(-c3ccccc3)nc(O)c2c2ccccc12`, for which the fold change is 1.02.
Turning to `Cn1c(N)c(C(=O)COC(=O)/C=C/c2ccc(OC(F)F)cc2)c(=O)n(C)c1=O`, the fold change is 1.25.
The same measure for `COc1cc([N+](=O)[O-])ccc1NC(=S)N1CCN(c2ccccn2)CC1`: 1; for `Cc1ccc(Cc2nc(-c3cccc(C)c3)no2)cc1`: 1.99.
Take `CN1CCN(CC(=O)Nc2cccc([N+](=O)[O-])c2)CC1`: the fold change is 1.37.
Then `O=C1C2C3C=CC(C3)C2C(=O)N1c1ccc(-c2nc3ccccc3c(=O)o2)cc1` (stereo unspecified), with 1.08.
Then `Cc1ccc(NC(=S)NC(=O)c2ccc(-c3ccccc3)cc2)c(C)c1`, with 1.18; and `COc1ccc(C2=Nc3cc(C)ccc3OC2)cc1`, with 6.75 (active); and `CSCCC(Nc1nc2ccccc2s1)C(=O)O` (stereo unspecified), with 1.16.
`S=c1[nH]ccn1-c1ccc(Cl)cc1`: the fold change was 1.14.
The same measure for `COc1ccc(C2CC(c3cccs3)=NN2c2ccccc2)cc1` (stereo unspecified): 1.15; for `COc1ccc(N(C)S(=O)(=O)c2cccc3nsnc23)cc1`: 1.25.
Then `CC(C)C(=O)Nc1cccc(C(=O)Nc2ccc3c(c2)OCO3)c1`, with 4.07 (active); and `COCC1CCCN(Cc2nc(-c3ccc4c(c3)OCO4)no2)C1` (stereo unspecified), with 1.62.
Then `CCOC(=O)Cn1nnnc1C`, with 0.94; and `Cc1nn(C)c(C)c1Sc1ccccc1N`, with 0.93; and `CC(C)N1CCC(NC(=O)Nc2ccccc2)CC1`, with 1.04.
For the compound `CC(C)CNC(=O)c1cc(-c2ccc(Br)cc2)on1`, the fold change is 0.98.
Then `O=C(Cc1cccc2ccccc12)NCCC1=CCCCC1`, with 1.12.
The same measure for `Cc1ccc(-c2csc(NNC(=O)c3ccccc3)n2)cc1`: 0.64; for `CN(C)c1ccc(C2Nc3ccccc3C(=O)N2NS(=O)(=O)c2ccccc2)cc1` (stereo unspecified): 0.87; for `Cc1cccc(NC(=O)/C=C/c2ccc3c(c2)OCO3)n1`: 8.04 (active).
For the compound `CCOc1ccc2cc(C#N)c(SCC(=O)OC)nc2c1`, the fold change is 5.87 (active).
Then `N/C(Cc1ccc([N+](=O)[O-])cc1)=N\OC(=O)C1CCCCC1`, with 1.13; and `COc1ccc(C(=S)Nc2ccccc2)cc1`, with 1.98.
Then `CN(C)CCCN1C(=O)CSC1c1ccc([N+](=O)[O-])cc1` (stereo unspecified), with 1.03.
Then `Cc1ccnc(NC(=O)c2ccc(Cl)c([N+](=O)[O-])c2)c1`, with 2.09; and `c1cnc(Nc2nc(-c3ccc4ccccc4c3)cs2)nc1`, with 2.23.

The values are drawn from PubChem BioAssay AID1239 (SRMLSC, 2008).
